Composite z-score, z-score and composite Z-score data for five molecules are collected here from PubChem BioAssay.

Assay [1] has as its system Human papillomavirus type 1a protein E7 (residues 44-93). As to the kind of experiment: HPV1a E7 fragment binders on microarrays, primary screen, biochemical, small-molecule microarray, residues 44-93, 635 nm fluorescence (AID 1108).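 Further: E7 fragment applied at 1 µg/mL in TBST for 1 h at 4 C; score combines spot fluorescence with its signal to noise ratio.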 As to conditions: small-molecule microarray binding, fluorescence 635 nm; higher = more signal.
Assay [2] is described as follows: modulators of HCV replicon luciferase signal, primary screen, HCV replication inhibitor project, Huh7 cells, luciferase reporter (AID 1109).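 Further: huh7 hepatoma cells harbouring a luciferase neomycin HCV replicon reporter; luciferase luminescence as measure of HCV replicon replication; test concentration not given here.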 As to conditions: 48 h, higher = more signal.
For assay [3], the target named is Left-right determination factor 2 (Homo sapiens) (UniProt O00292). As to the kind of experiment: LEFTY2 binders on small-molecule microarrays, primary screen, biochemical, small-molecule microarray, 635 nm fluorescence scan (AID 1110). The following applies: LEFTY2 binding, higher = more signal.
Left-right determination factor 2 (Homo sapiens), sequence (O00292 whole entry, looked up): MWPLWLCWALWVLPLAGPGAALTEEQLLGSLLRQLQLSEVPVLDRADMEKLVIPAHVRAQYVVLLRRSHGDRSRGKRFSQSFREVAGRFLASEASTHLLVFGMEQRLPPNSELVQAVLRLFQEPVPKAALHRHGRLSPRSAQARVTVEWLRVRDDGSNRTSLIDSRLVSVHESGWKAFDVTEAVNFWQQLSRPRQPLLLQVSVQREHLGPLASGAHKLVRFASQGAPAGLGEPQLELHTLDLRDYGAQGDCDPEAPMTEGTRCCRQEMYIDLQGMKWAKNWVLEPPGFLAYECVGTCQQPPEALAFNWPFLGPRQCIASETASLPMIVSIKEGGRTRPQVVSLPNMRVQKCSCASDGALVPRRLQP
Assay [4] has as its target Calmodulin-1 (Homo sapiens) (UniProt P0DP23). The assay can be described thus: CALM1 binders on microarrays, EGTA buffer, profiling panel, biochemical, small-molecule microarray, Cy5-labelled CALM1 (AID 1111).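 Further: labelled calmodulin applied in Tris saline Tween buffer holding calcium plus EGTA and DTT.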 The following applies: Cy5-CALM1 binding fluorescence, higher = more signal.
For assay [5] the target is unchanged. The assay can be described thus: calcium-bound CALM1 binders on microarrays, profiling panel, artefact control for SMM control-protein annotation, biochemical, small-molecule microarray, Cy5-labelled CALM1, plus calcium (AID 1112).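 Further: score merges spot fluorescence with signal to noise from triplicate slides.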 As to conditions: Cy5-CALM1 binding fluorescence, higher = more signal.
The nature of assay [6]: small-molecule microarray binders of probe aWnt5a, primary screen, biochemical, biotinylated probe, 635/667 nm fluorescence (AID 1113).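 Further: score merges 667 nm fluorescence intensity with signal-to-noise per printed feature.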 As to conditions: higher = more signal.
Assay [7] can be described thus: small-molecule microarray binders of probe aShh, primary screen, biochemical, biotinylated probe, 635/667 nm fluorescence (AID 1114).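 Further: probe is biotin-labelled aShh protein from a stem cell growth factor screen; measures binding of labelled protein to compounds printed on the slide; score merges feature fluorescence at 667 nm with signal-to-noise.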 The following applies: higher = more signal.
The nature of assay [8]: small-molecule microarray binders of probe aNog, primary screen, biochemical, biotinylated probe, 635/667 nm fluorescence (AID 1115).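 Further: probe is biotinylated aNog protein used at 0.15 µg/mL for 1 h at 4 C; z-score combines 667 nm fluorescence of each spot with its signal to noise.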 The following applies: higher = more signal.
The target in assay [9] is Torsin-1A-interacting protein 1 (Homo sapiens) (UniProt Q5JTV8). As to the kind of experiment: LAP1 binders from COS7 cell lysate, primary screen, small-molecule microarray, 635/667 nm fluorescence (AID 1116). The following applies: COS7-hLAP1 lysate binding, 635 nm fluorescence, higher = more signal.
Torsin-1A-interacting protein 1 (Homo sapiens), sequence (Q5JTV8 whole entry, looked up): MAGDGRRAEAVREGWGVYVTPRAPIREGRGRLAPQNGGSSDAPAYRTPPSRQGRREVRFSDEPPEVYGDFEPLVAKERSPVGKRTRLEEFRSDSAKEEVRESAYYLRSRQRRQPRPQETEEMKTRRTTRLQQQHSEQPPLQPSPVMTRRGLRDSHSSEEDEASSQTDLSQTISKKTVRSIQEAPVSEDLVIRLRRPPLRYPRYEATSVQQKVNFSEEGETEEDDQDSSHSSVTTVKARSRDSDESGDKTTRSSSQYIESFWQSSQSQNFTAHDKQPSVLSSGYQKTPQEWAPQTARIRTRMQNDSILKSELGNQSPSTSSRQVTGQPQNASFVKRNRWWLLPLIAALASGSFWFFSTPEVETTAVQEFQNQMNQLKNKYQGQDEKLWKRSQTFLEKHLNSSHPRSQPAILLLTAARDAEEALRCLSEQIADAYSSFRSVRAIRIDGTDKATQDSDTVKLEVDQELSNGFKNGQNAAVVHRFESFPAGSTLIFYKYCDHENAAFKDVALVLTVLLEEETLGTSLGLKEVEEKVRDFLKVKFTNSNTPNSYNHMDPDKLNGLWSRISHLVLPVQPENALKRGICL
The target of assay [10] is Alpha-bungarotoxin (Bungarus multicinctus) (UniProt P60615). The assay can be described thus: alpha-bungarotoxin binders on microarray, profiling panel, artefact control for SMM control protein annotation, biochemical, small-molecule microarray, Alexa647 label, 635/667 nm fluorescence (AID 1117). The following applies: alpha-BTX-A647 binding fluorescence, higher = more signal.
Alpha-bungarotoxin (Bungarus multicinctus), sequence (P60615 whole entry, looked up): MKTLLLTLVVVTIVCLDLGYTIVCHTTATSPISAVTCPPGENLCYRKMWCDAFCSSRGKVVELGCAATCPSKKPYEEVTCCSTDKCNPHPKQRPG

In another assay the target is Albumin (Bos taurus) (UniProt P02769). The assay can be described thus: bovine serum albumin binders on microarray, profiling panel, artefact control for SMM control protein annotation, biochemical, small-molecule microarray, Alexa647 label, 635/667 nm fluorescence (AID 1118).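 Further: score merges 667 nm emission intensity and signal-to-noise per printed compound spot.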 The following applies: BSA-A647 binding, fluorescence 635 nm, higher = more signal.
Albumin (Bos taurus), sequence (P02769 whole entry, looked up): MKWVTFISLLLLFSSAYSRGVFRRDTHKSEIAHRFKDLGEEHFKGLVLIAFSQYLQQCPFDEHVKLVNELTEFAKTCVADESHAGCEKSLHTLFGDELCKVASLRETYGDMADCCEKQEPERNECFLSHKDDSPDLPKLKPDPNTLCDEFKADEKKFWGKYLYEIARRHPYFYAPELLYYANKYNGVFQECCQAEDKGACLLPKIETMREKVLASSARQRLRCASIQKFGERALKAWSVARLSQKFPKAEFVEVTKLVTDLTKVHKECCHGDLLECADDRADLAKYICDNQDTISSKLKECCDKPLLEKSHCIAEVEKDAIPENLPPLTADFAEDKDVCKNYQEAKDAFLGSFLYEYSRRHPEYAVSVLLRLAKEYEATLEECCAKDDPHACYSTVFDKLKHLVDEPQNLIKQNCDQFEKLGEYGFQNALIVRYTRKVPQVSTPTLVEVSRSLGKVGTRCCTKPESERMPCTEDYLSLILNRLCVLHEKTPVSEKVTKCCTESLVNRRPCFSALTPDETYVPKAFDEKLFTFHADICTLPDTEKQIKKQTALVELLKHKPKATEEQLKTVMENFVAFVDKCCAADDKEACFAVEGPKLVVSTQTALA
A short description of assay [11]: small-molecule microarray binders of probe aXIP, primary screen, biochemical, NeuroSMM set, 635/667 nm fluorescence (AID 1119).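 Further: probe is the protein aXip251-270 applied at 1 µg/mL to compound-printed slides; binding of probe to printed compounds measured as 667 nm fluorescence plus signal to noise.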 As to conditions: higher = more signal, called active from +8 up or from −8 down.
Assay [12] in a line: small-molecule binders of probe aNOTCH3, primary screen, biochemical, small-molecule microarray, 635/667 nm fluorescence (AID 1120).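 Further: probe is a biotin-tagged antibody raised against NOTCH3 rather than NOTCH3 protein; score merges spot fluorescence near 667 nm with spot signal to noise.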 As to conditions: higher = more signal.
Assay [13] is described as follows: small-molecule binders of probe aNOTCH2, primary screen, biochemical, small-molecule microarray, 635/667 nm fluorescence (AID 1121).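 Further: score merges feature fluorescence read at 667 nm with its signal to noise.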 As to conditions: higher = more signal.
In assay [14] the target is Carbonic anhydrase 2 (Homo sapiens) (UniProt P00918). As to the kind of experiment: CAII small-molecule binders, profiling panel, biochemical, small-molecule microarray, Alexa647-labelled CAII (AID 1122). The following applies: CAII-A647 binding fluorescence, higher = more signal.
A short description of assay [15]: COS7 lysate on small-molecule microarray, probe aHis, 635 nm (AID 1123).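 Further: z-score combines 667nm fluorescence intensity with signal-to-noise per printed compound spot.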 As to conditions: COS7 cell lysate, fluorescence, higher = more signal.
Assay [16] is described as follows: compound binding in COS7 lysate, probe aLAP1, primary screen, cell lysate, small-molecule microarray (AID 1124).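 Further: lysate comes from COS7 cells expressing LAP1 and is applied at 0.3 µg/mL; score merges spot fluorescence near 667 nm with signal-to-noise over triplicate slides.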 As to conditions: probe aLAP1, fluorescence, higher = more signal.
Another assay concerns Sam68 (KHDRBS1). The assay can be described thus: Sam68 small-molecule binders, primary screen, biochemical, small-molecule microarray, 635 nm fluorescence (AID 1125).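 Further: score merges 667 nm channel intensity with signal to noise over triplicate slides.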 As to conditions: small-molecule microarray binding, higher = more signal.
Assay [17] concerns Chordin-like protein 2 (CHRDL2). The assay can be described thus: CHRDL2 small-molecule binders, primary screen, biochemical, small-molecule microarray, 635 nm fluorescence (AID 1126).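 Further: printed compound slides probed with Chrdl2 protein at 4 µg/mL for 1 h at 4 C; score merges 667 nm emission intensity with signal to noise over three replicate slides.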 The following applies: small-molecule microarray binding, fluorescence 635 nm; higher = more signal.
Assay [18] has as its target Concanavalin-A (Canavalia ensiformis) (UniProt P02866). As to the kind of experiment: ConA small-molecule binders, primary screen, artefact control for SMM control protein annotation, biochemical, small-molecule microarray, Alexa647 label, 635 nm (AID 1127).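 Further: z combines 667 nm emission intensity with signal-to-noise across three replicate slides.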 The following applies: ConA-A647 binding fluorescence, higher = more signal.

Active and inactive are the calls of the source.

Concanavalin-A (Canavalia ensiformis), sequence (P02866 whole entry, looked up): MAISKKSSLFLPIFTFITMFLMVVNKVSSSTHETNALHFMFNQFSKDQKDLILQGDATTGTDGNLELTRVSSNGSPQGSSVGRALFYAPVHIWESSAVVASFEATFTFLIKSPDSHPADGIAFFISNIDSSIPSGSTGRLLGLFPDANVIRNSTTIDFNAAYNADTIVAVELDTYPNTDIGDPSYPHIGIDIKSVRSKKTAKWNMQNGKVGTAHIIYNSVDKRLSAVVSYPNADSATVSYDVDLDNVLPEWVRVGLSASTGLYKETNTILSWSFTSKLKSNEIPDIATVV

Consider `O=C1O[C@H](c2ccccc2)[C@H](c2ccccc2)N2[C@H]1[C@@H](C(=O)NC[C@H](O)c1ccccc1)[C@]1(C(=O)Nc3ccccc31)[C@H]2c1ccccc1OCCO`, for which the composite z-score was 1.4 in assay [1]; -0.11 in [3]; 1.31 in [4]; 0.376 in [5]; -0.027 in [6]; 1.47 in assay [7]. Besides, the composite z-score in assay [8] was 2.84; in assay [9], 1.41; in assay [10] it was 2.46; with Albumin (Bos taurus), 0.426; in assay [12], -0.171; in assay [13], -0.138. Moreover, the composite z-score in assay [14] was determined as 0.613; in [15], 1.84; in [16] it was 0.571; in the assay on Sam68 (KHDRBS1) it was 0.772; in [17], 0.0939; in assay [18] it was 1.02. In assay [2], this molecule gave a z-score of -3.34. Moreover, the composite Z-score in assay [11] is 0.16 (inactive).

For the molecule `CC(C)C(CO)N1C(=O)[C@@H]2[C@H]3C(=O)OCC=C[C@H]3OC23C=CCN(Cn2nnc4ccccc42)C(=O)[C@@H]13` (stereo not given in full), the composite z-score in assay [1] was -0.484; in assay [3], -0.734; in assay [4], -0.323; in assay [5] it was 0.608; in [6], -0.226; in assay [7], 0.35. In addition, the composite z-score in assay [8] was -0.358; in [9], -0.273; in assay [10], -0.284; in the assay with Albumin (Bos taurus) it was -1.25; in [12], -0.226; in assay [13], -0.204. Besides, the composite z-score in assay [14] was 0.931; in [15], -0.0704; in assay [16] it was -0.215; in the assay on Sam68 (KHDRBS1), -0.821; in assay [17] it was -1.73; in assay [18] it was -1.34. Further, in assay [2], the z-score is -0.634. Further, in [11], the composite Z-score was -0.274 (inactive).

For the molecule `O=C1N(CCS(=O)(=O)c2ccccc2)c2ccccc2[C@H]2OC(c3ccc(OCCCO)cc3)=N[C@@]12CCS(=O)(=O)c1ccccc1`, the composite z-score is 1.13 in assay [1]; 0.98 in [3]; 0.589 in assay [4]; 0.362 in [5]; 0.385 in [6]; 0.359 in [7]. Further, the composite z-score was 1.29 in assay [8]; 0.475 in assay [9]; 0.96 in assay [10]; -1.18 with Albumin (Bos taurus); 0.674 in [12]; 0.445 in assay [13]. Also, the composite z-score in assay [14] is 0.352; in [15], 2.82; in [16], 0.226; in the assay on Sam68 (KHDRBS1) it was 1.29; in assay [17], 1.07; in assay [18] it was 1.16. Further, the z-score in [2] came to 0.208. Besides, in [11], the composite Z-score was 1.11 (inactive).

Regarding `CN1C(=O)C2C=CC(C(O)COCc3ccccc3)N(Nc3ccccc3)C2C1=O` (stereo not given), the composite z-score in assay [1] was 0.372; in assay [3], 0.0615; in [4], -0.0981; in [5], -0.57; in assay [6], 0.0403; in [7], -0.0793. Also, the composite z-score in [8] is 1.03; in assay [9], 0.661; in assay [10], 0.347; with Albumin (Bos taurus), 0.898; in assay [12], 0.348; in [13], -0.127. Further, the composite z-score in [14] is 0.81; in assay [15] it was 1.44; in assay [16] it was -0.0468; in the assay on Sam68 (KHDRBS1) it was 0.616; in [17], -0.142; in assay [18], 0.479. Besides, in assay [2], the z-score worked out at 0.74. For the same molecule, in [11], the composite Z-score was -0.0217 (inactive).

Turning to `COCC1=C([C@H](O)CCc2ccccc2)[C@H](CO)[C@@H]2C(=O)N(C)C(=O)[C@@H]2C1`, the composite z-score in assay [1] is -0.121; in assay [3], 0.394; in assay [4], -0.205; in assay [5], -0.783; in [6] it was -0.104; in [7] it was -0.164. Moreover, the composite z-score is -0.172 in assay [8]; 0.478 in assay [9]; -0.152 in assay [10]; 0.218 in the assay with Albumin (Bos taurus); 0.0893 in assay [12]; -0.0502 in assay [13]. In addition, the composite z-score in assay [14] was 0.426; in assay [15], -0.0175; in assay [16], 0.0165; with Sam68 (KHDRBS1), 0.322; in assay [17] it was 0.758; in assay [18], -0.0605. The same molecule showed a z-score in assay [2] of 0.216. Moreover, the composite Z-score in assay [11] is -0.222 (inactive).
